# Test results from PubChem BioAssay (NCI).
# About 83,000 compounds went through this panel and 20% of them were active in at least one assay; those are over-represented in the sample as a whole.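 Assay: single dose, 48 h. Readout: percent growth (0 = no net growth; negative = cell death). Active: <10.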 A number with no mark means an inactive call. Activity calls are given as the source filed them.
# What was measured:
# Experiment in all cases: NCI-60 one-dose screen, 48 h (100 = growth as untreated, 0 = no growth, -100 = all killed)
# Conditions in all cases: 10 µM unless noted
# SR leukemia = test system: SR leukemia
# RPMI-8226 leukemia = test system: RPMI-8226 leukemia
# OVCAR-5 ovarian = test system: OVCAR-5 ovarian
# OVCAR-4 ovarian = test system: OVCAR-4 ovarian
# SK-OV-3 ovarian = test system: SK-OV-3 ovarian
# IGROV1 ovarian = test system: IGROV1 ovarian
# OVCAR-3 ovarian = test system: OVCAR-3 ovarian
# HS 578T breast = test system: HS 578T breast
# NCI/ADR-RES ovarian = test system: NCI/ADR-RES ovarian
# OVCAR-8 ovarian = test system: OVCAR-8 ovarian
Structure (SMILES),growth (SR leukemia),growth (RPMI-8226 leukemia),growth (OVCAR-5 ovarian),growth (OVCAR-4 ovarian),growth (SK-OV-3 ovarian),growth (IGROV1 ovarian),growth (OVCAR-3 ovarian),growth (HS 578T breast),growth (NCI/ADR-RES ovarian),growth (OVCAR-8 ovarian)
CCCCCCNC(=O)Oc1ccc(/C(=C(\C)c2ccc(Cl)cc2)c2ccc(OCCN3CCCCC3)cc2)cc1,-22.4% (active),17.7%,72%,36.7%,56.3%,54.8%,58.4%,65.2%,63.5%,
Cc1[nH]c(C(=O)Nc2ccc(C(=O)N3CCNCC3)cc2OC(C)C)c(Cl)c1Cl,-34.3% (active),,90.3%,81.9%,89.3%,69.5%,71.4%,73%,80.5%,87.1%
CCOC(=O)NCCc1ccccc1,74%,,112%,121%,106%,85.3%,116%,105%,,108%
Cc1ccc(C(C)C)cc1C(=O)C[n+]1ccccc1,86.1%,114%,91.1%,101%,97.7%,98.6%,101%,100%,107%,
O=C1CN(CCN2CC(=O)N(Cc3ccccc3)C(=O)C2)CC(=O)N1Cc1ccccc1,108%,99.5%,109%,106%,113%,109%,109%,96.7%,103%,
COc1ccc(C(Cc2ccccc2)NCCN2CCOCC2)cc1 (configuration not stated),96.4%,109%,94.7%,98.7%,102%,91.8%,100%,107%,98.7%,
Cc1ccc(C(=O)NN2C(=O)CSC2c2cccc([N+](=O)[O-])c2)cn1 (configuration not stated),109%,82.7%,94.7%,95%,114%,73.3%,92.9%,124%,95.2%,
COc1ccc(N)c(N)c1,121%,,110%,103%,96.9%,107%,125%,110%,,108%
OC(c1ccccc1)C(NC(Cc1ccccc1)c1ccccc1)c1ccccc1 (configuration not stated),91.4%,73.6%,90.8%,89.1%,91.7%,67%,96.9%,,82.6%,
O=C1NC(=O)C(c2ccccc2)(c2ccccc2)N1Cc1cn(-c2c3ccccc3nc3ccccc23)nn1,31.4%,72.4%,103%,81.1%,83.5%,83.3%,87%,,87%,
c1ccc2cc(C[n+]3ccn(CCCCCCCCCCCCn4cc[n+](Cc5ccc6ccccc6c5)c4)c3)ccc2c1,-50% (active),-70.7% (active),-25.3% (active),-60.1% (active),-47.9% (active),-73.8% (active),-88.7% (active),-59.2% (active),61.7%,
COc1ccc(CN2c3ccccc3Sc3ccccc32)c(F)c1,12.2%,12.2%,50.2%,61.6%,30.4%,50.3%,-20.4% (active),21.6%,22%,
Cc1ccccc1C(=O)NN,86.2%,,121%,117%,98.8%,85.8%,126%,106%,,109%
CCOC(=O)c1c2c(n(-c3ccc(C#N)cc3)c1-c1ccccc1)C=CCC2,92.1%,85.8%,96.7%,77.2%,89.6%,77.9%,105%,99.3%,94%,
CCCCOc1ccc(/C=N/NC(N)=S)cc1,84.7%,49.1%,93.1%,41.3%,92.1%,52.3%,63.2%,89.8%,85.5%,
CN1C(=C2C(=O)OC(C)(C)OC2=O)CCC1C(=O)NCc1ccc(Cl)cc1Cl (configuration not stated),94.7%,82.9%,94.9%,98.2%,85.8%,99.8%,101%,97.5%,101%,
CCc1ccc(Oc2c(-c3ccc(OCc4ccc(Cl)cc4)cc3O)nn(C)c2C(F)(F)F)cc1,-26.4% (active),-16.8% (active),13.2%,12.5%,-6.92% (active),24.3%,-20.9% (active),7.74% (active),-3.62% (active),
COc1cccc(-c2nc(-c3ccc(NC(=O)C(C)C)cc3)[nH]c2-c2ccnc(Br)c2)c1,-14.5% (active),,70.2%,33.3%,46.4%,52.1%,37.3%,-13.2% (active),46.7%,38.1%
Cc1ccc(/C=C(\C#N)n2nc3cccc(F)c3n2)cc1,62.8%,,97.1%,97%,107%,90.9%,84.4%,91.5%,86%,94.2%
COc1cccc(-c2nc(-c3ccc(NS(=O)(=O)c4ccccc4)cc3)[nH]c2-c2ccnc(Br)c2)c1,8.32% (active),,48.3%,34.2%,63.1%,44.6%,30.2%,7.88% (active),40.8%,33.4%
Cc1ccc(-c2nc(N3CCN(C(=O)Nc4ccc(Cl)c(C(F)(F)F)c4)CC3)c3ccccc3n2)cc1,75%,,86.9%,77.8%,81.7%,78.2%,74.8%,82.2%,69.1%,73.6%
NCCCNc1nc2ccc(Cl)cc2c2c(=O)c3cc(F)ccc3sc12,-27.4% (active),,83.5%,11.3%,89.4%,52.8%,8.74% (active),65.9%,65.9%,57.3%
CCOC(=O)c1cn2ncnc(Oc3ccc(NC(=O)NCCN4CCOCC4)c(Cl)c3)c2c1C,105%,,96.4%,96.3%,92.2%,101%,105%,91.4%,101%,101%
COc1ccc(C2C(C#N)=C(N)Oc3c2sc2c(C)cccc32)cc1 (configuration not stated),15.4%,,23.5%,50.1%,67.4%,23.3%,4.88% (active),18.6%,4.33% (active),22.6%
C=C(C)C1CCC2(C)OC2C1 (configuration not stated),116%,,102%,94.6%,116%,89.5%,123%,106%,99.6%,113%
Cn1cc(-c2cc3ncnc(Nc4ccc(CC(=O)Nc5cc(C(C)(C)C)on5)cc4)c3s2)cn1,10.9%,,61.6%,34.7%,10.4%,11.1%,36.6%,15.6%,60.6%,40.7%
O=C(CCN1C(=O)/C(=C/c2ccc(O)cc2)SC1=S)Nc1ccc(Cl)cc1,110%,,95.6%,91.1%,71.8%,79.7%,99.4%,92.8%,104%,97%
O=c1c2cc(F)cc(Cl)c2sc2c(NCCCNCCO)nc3ccccc3c12,-6.83% (active),,93.7%,79.1%,93.9%,79.4%,96.1%,88.1%,89.2%,95.7%
